In test [1] the target is RAC-alpha serine/threonine-protein kinase (Homo sapiens) (UniProt P31749). The note with it: at 0.1 µM.
Test [2] shares this target. The note with it: at 1 µM.
Test [3] concerns the target RAC-beta serine/threonine-protein kinase (Homo sapiens) (UniProt P31751). The following applies: at 0.1 µM.
Test [4] shares this target. The note with it: at 1 µM.
Test [5] addresses RAC-gamma serine/threonine-protein kinase (Homo sapiens) (UniProt Q9Y243). The following applies: at 0.1 µM.
The target is the same in test [6]. The note with it: at 1 µM.
Test [7] has as its target G protein-coupled receptor kinase 6 (Homo sapiens) (UniProt P43250). The following applies: at 0.1 µM.
The target is the same in test [8]. The following applies: at 1 µM.
Test [9] has as its target T1, Rhodopsin kinase GRK7 (Homo sapiens) (UniProt Q8WTQ7).
T1 sequence (whole entry): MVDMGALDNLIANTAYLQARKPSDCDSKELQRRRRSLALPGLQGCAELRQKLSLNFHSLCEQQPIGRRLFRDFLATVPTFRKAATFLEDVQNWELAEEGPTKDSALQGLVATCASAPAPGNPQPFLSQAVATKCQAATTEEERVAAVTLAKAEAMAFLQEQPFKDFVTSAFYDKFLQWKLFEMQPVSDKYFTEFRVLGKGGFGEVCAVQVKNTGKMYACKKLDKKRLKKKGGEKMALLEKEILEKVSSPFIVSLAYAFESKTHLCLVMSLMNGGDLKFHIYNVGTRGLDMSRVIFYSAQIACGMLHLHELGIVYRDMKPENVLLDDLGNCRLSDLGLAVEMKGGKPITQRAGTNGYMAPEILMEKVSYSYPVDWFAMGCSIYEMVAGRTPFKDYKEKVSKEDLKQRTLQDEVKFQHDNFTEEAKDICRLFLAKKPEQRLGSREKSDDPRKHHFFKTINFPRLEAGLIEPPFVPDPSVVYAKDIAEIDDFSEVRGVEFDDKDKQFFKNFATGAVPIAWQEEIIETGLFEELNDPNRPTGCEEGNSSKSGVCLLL
The note with it: at 0.1 µM.

Test [10] addresses T1, Rhodopsin kinase GRK7 (Homo sapiens). The following applies: at 1 µM.
Test [11] deals with Serine/threonine-protein kinase MRCK alpha (Homo sapiens) (UniProt Q5VT25). The following applies: at 0.1 µM.
Serine/threonine-protein kinase MRCK alpha (Homo sapiens), sequence (Q5VT25 whole entry): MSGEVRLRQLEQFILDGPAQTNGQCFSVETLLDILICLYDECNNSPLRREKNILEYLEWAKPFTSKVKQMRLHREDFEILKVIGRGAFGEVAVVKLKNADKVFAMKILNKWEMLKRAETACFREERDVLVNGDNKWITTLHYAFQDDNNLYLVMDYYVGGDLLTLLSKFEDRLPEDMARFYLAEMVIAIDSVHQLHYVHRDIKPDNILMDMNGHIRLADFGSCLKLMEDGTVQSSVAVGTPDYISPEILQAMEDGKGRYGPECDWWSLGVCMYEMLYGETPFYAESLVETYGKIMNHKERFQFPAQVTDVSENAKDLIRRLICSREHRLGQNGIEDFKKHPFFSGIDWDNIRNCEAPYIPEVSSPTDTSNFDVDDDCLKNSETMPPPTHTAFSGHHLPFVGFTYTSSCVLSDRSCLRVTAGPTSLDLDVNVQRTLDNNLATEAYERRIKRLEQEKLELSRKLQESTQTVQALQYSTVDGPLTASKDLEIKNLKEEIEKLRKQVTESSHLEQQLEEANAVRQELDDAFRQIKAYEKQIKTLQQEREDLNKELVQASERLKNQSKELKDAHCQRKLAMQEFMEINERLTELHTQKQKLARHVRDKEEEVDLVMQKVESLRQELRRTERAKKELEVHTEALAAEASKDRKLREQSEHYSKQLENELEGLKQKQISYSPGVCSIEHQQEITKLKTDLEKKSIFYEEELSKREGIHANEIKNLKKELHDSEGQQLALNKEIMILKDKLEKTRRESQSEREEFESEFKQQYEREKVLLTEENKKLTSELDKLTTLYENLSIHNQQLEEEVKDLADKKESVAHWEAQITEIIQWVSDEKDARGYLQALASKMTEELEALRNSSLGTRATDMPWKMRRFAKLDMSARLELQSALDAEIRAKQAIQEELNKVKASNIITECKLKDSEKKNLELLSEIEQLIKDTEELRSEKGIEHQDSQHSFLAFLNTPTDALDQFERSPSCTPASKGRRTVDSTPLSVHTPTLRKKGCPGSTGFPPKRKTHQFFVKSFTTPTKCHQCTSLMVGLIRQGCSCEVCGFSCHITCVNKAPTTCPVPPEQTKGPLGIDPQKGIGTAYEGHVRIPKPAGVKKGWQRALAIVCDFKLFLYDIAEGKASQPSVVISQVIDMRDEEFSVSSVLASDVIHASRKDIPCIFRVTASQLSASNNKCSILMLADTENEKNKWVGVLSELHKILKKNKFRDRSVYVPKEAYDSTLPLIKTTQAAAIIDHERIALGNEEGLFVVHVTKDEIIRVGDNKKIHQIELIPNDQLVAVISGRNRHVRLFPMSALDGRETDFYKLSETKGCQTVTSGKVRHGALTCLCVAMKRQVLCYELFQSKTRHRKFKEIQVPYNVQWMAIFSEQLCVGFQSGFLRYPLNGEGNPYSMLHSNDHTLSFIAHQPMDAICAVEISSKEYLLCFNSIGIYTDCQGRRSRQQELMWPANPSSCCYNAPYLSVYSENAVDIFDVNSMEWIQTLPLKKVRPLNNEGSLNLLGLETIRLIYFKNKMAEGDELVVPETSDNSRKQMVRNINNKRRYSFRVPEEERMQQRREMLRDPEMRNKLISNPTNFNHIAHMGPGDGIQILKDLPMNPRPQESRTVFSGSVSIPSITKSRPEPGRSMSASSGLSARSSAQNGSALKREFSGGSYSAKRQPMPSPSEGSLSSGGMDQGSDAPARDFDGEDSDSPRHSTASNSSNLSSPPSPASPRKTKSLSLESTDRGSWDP
Test [12] shares this target. The note with it: at 1 µM.
Test [13] concerns the target Serine/threonine-protein kinase MRCK beta (Homo sapiens) (UniProt Q9Y5S2). The note with it: at 0.1 µM.
Test [14] has the same target. The following applies: at 1 µM.
The target in test [15] is Ribosomal protein S6 kinase alpha-5 (Homo sapiens) (UniProt O75582). The note with it: at 0.1 µM.
For test [16] the target is unchanged. The following applies: at 1 µM.
The target in test [17] is Ribosomal protein S6 kinase alpha-4 (Homo sapiens) (UniProt O75676). The following applies: at 0.1 µM.
Ribosomal protein S6 kinase alpha-4 (Homo sapiens), sequence (O75676 whole entry, looked up): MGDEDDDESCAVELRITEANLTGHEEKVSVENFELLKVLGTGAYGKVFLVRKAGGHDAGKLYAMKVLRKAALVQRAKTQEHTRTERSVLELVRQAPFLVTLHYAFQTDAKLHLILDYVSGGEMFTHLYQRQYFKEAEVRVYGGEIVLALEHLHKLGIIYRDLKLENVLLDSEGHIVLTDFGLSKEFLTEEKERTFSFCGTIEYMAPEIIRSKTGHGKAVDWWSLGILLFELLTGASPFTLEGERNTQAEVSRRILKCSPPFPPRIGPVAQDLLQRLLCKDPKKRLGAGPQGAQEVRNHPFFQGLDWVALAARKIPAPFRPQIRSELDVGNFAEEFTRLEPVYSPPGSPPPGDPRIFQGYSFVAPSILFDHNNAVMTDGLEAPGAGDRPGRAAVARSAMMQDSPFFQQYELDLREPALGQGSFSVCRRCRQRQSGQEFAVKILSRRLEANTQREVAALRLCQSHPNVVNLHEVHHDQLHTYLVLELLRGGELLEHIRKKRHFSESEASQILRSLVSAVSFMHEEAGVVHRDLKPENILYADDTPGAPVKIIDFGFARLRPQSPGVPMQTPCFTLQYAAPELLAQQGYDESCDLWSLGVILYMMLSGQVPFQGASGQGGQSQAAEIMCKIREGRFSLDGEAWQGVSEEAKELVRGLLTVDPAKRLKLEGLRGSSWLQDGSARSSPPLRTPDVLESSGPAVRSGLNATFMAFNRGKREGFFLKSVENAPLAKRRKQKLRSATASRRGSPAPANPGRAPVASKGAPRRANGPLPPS
The target is the same in test [18]. The following applies: at 1 µM.
For test [19], the target named is Ribosomal protein S6 kinase beta-1 (Homo sapiens) (UniProt P23443). The following applies: at 0.1 µM.
Ribosomal protein S6 kinase beta-1 (Homo sapiens), sequence (P23443 whole entry, looked up): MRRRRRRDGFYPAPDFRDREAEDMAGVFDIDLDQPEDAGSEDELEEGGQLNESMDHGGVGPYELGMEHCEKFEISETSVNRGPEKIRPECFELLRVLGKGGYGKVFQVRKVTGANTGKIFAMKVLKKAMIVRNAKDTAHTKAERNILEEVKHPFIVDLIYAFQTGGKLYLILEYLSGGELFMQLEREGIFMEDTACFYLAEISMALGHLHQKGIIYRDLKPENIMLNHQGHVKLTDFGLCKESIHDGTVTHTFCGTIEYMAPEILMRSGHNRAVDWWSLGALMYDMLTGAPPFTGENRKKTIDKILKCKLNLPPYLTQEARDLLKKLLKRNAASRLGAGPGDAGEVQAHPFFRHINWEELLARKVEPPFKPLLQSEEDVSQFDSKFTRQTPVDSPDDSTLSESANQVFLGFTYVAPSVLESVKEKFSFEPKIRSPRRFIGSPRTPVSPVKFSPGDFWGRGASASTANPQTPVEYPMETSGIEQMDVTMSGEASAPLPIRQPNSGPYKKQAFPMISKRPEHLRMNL
Test [20] shares this target. The note with it: at 1 µM.

RAC-beta serine/threonine-protein kinase (Homo sapiens), sequence (P31751 whole entry): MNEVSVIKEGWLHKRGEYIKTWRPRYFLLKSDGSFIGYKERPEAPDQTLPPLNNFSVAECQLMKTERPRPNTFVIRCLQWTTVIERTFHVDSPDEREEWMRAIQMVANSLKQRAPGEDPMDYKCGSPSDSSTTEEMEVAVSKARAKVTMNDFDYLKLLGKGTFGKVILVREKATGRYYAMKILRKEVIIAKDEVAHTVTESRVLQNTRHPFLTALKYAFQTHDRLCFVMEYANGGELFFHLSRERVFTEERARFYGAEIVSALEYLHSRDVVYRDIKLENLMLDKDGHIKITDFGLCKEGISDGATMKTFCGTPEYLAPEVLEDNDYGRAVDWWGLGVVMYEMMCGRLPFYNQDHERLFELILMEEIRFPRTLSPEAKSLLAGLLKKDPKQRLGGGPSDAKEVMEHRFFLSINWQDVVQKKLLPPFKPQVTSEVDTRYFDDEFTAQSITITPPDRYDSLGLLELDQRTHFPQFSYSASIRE
G protein-coupled receptor kinase 6 (Homo sapiens), sequence (P43250 whole entry, looked up): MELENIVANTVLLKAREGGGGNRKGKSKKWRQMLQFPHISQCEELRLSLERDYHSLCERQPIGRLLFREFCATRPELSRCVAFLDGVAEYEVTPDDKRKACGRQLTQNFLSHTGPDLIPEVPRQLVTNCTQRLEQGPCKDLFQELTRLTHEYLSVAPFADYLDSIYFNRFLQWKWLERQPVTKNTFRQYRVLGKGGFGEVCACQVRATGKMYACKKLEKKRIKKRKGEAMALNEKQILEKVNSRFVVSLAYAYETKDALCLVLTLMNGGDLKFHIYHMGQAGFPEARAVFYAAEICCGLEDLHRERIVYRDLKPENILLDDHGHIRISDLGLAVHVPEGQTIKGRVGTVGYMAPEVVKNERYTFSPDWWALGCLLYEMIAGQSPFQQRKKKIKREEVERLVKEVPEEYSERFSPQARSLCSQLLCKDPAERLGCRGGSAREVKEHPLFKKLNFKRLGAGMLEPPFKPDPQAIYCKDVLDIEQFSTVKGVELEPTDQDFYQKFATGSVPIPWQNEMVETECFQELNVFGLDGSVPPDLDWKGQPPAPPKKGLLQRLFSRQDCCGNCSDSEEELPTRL
RAC-alpha serine/threonine-protein kinase (Homo sapiens), sequence (P31749 whole entry): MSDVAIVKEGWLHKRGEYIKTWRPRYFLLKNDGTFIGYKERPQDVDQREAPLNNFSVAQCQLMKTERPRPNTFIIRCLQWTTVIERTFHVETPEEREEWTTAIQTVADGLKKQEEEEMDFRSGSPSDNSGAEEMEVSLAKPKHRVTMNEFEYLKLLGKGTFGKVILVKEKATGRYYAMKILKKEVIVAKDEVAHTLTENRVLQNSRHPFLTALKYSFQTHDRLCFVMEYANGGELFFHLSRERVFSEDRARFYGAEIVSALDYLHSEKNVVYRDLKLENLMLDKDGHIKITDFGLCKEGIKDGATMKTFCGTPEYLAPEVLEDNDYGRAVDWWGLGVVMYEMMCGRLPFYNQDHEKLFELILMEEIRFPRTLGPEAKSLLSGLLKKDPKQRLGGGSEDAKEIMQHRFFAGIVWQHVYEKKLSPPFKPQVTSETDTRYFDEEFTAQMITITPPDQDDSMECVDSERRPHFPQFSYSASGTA
RAC-gamma serine/threonine-protein kinase (Homo sapiens), sequence (Q9Y243 whole entry): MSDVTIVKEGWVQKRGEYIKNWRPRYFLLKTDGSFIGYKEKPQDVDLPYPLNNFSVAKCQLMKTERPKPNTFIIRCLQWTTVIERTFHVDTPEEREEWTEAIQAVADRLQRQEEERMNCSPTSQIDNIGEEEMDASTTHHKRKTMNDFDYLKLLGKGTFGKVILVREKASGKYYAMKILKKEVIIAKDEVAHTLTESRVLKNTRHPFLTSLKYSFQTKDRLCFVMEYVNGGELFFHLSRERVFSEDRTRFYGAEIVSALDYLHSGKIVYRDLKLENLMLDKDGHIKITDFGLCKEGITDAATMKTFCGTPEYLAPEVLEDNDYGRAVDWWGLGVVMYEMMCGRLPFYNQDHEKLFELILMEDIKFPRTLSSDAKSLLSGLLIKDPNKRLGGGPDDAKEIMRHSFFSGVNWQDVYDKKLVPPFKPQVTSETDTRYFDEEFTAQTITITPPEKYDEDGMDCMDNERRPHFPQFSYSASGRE

As to `Fc1ccc(-c2ncn(C3CCNCC3)c2-c2ccnc(Oc3ccc(Oc4ccccc4)cc3)n2)cc1`, the inhibition came to 1.23% in [1]; 1.87% in test [2]; 1.23% in test [3]; 1.51% in [4]; 2.28% in test [5]; 4.62% in test [6]. In addition, the inhibition was found to be 3.64% in test [7]; 6.73% in test [8]; 10.9% in [9]; 3.4% in [10]; 5.81% in test [11]; 7.37% in [12]. The inhibition was -0.26% in [13]; 1.5% in [14]; 10.2% in [15]; 11.9% in test [16]; 2.53% in test [17]; 5.09% in [18]. The inhibition in test [19] came to 2.41%; in [20] it was 4.57%.

As for `COc1cc2ncn(-c3cc(OCc4cccs4)c(C(N)=O)s3)c2cc1OC`, the inhibition in test [1] is -2.85%; in test [2], -1.83%; in test [3] it was -1.63%; in [4] it was -2.73%; in [5], -3.06%; in test [6], -3.04%. Moreover, the inhibition came to 4.35% in test [7]; 17.9% in [8]; 5.59% in [9]; 13% in [10]; 2.82% in [11]; 7.52% in test [12]. Moreover, the inhibition in [13] was found to be 1.67%; in [14], 1.38%; in test [15] it was 2.22%; in test [16] it was 5.4%; in [17] it was 4.25%; in test [18], 8%. For the same compound, the inhibition was 1.35% in test [19] and 3.91% in [20].

With `NC(=O)Cc1ccccc1Oc1nccc(-c2c(-c3ccc(F)cc3)ncn2C2CCNCC2)n1`, the inhibition in [1] was 0.16%; in test [2] it was 0.12%; in test [3], 1.23%; in test [4], 0.29%; in test [5], 0.15%; in [6], 1.21%. In addition, the inhibition is -1.33% in test [7]; -0.72% in test [8]; 1% in test [9]; 1.09% in [10]; 0.16% in test [11]; -0.52% in test [12]. Also, the inhibition in test [13] is -0.05%; in test [14], 1.05%; in test [15], 2.22%; in test [16], 1.53%; in [17], -1.39%; in test [18], 1.64%. For the same compound, the inhibition in [19] stood at 0.73%; in test [20], 1.27%.

For `Fc1ccc(-c2c(-c3ccncc3)nc3n2CCS3)cc1`, the inhibition in test [1] was -3.71%; in [2], -2.76%; in test [3] it was -2.67%; in [4], -1.63%; in test [5] it was -3.31%; in test [6] it was -0.46%. Further, the inhibition was determined as 5.32% in [7]; 4.18% in test [8]; 2.86% in test [9]; 7.9% in [10]; 1.61% in [11]; 5.14% in test [12]. The inhibition in test [13] came to 2.15%; in test [14], 9.93%; in [15], 3.9%; in test [16], 8.14%; in test [17], 4.42%; in test [18], 8.86%. For the same compound, the inhibition in test [19] amounted to 0.97%; in test [20], 2.52%.

On to `FC(F)(F)c1cccc(Nc2nccc(-c3cnn4nc(-c5ccccc5)ccc34)n2)c1`, for which the inhibition was 0.83% in [1]; 0.65% in test [2]; 0.62% in test [3]; 1.58% in [4]; 0.22% in test [5]; -2.03% in test [6]. Also, the inhibition was -2.23% in test [7]; -0.87% in test [8]; 4.12% in test [9]; 6.07% in test [10]; -4.69% in [11]; -0.12% in test [12]. Further, the inhibition in [13] came to 0.14%; in test [14] it was 0.03%; in [15], 1.36%; in [16], 0.17%; in test [17] it was 1.71%; in test [18] it was 0.86%. Also, the inhibition in [19] was determined as 1.59%; in test [20], 0.67%.

Regarding `CN(C)CCOc1ccc(-c2cc(-c3ccc4c(c3)CCC4=NO)c(-c3ccncc3)o2)cc1`, the inhibition was -0.58% in [1]; -0.16% in test [2]; -0.71% in [3]; -0.42% in test [4]; -0.65% in test [5]; 5.79% in test [6]. In addition, the inhibition was -3.48% in test [7]; -0.1% in [8]; 2.18% in test [9]; -5.7% in test [10]; -0.43% in test [11]; -0.33% in test [12]. Moreover, the inhibition in [13] is -0.99%; in [14], -2.76%; in test [15] it was -1.98%; in test [16] it was -2.88%; in test [17], 0.1%; in [18], -2.21%. Also, the inhibition in test [19] is -1.83%; in test [20] it was -2.77%.

Broadly, the inhibition is the change of the read-out against control, counted positive when it falls.

For the origin of these results see ChEMBL document CHEMBL1961873, “Compounds: GSK PKIS; Assays: Nanosyn kinase panel” (2012).
